Compound activity from PubChem.
An excerpt weighted towards active compounds, which were near 7% of everything screened.
rCAG RNA binder: binders of r(CAG) RNA repeats, primary screen, biochemical, fluorescence; r(CAG) RNA repeat, TO-PRO-1 dye displacement fluorescence; inhibition, % at 3 µM; hit rate 1.3% among 370,000; AID 651821, 2012;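 active = inhibition above the plate cutoff, the mean of all test compounds on that plate plus 3 SD, cut at about 35% in these data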;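 note: 0% = DMSO alone and 100% = 100 µM mitoxantrone as full dye displacement; higher means more dye released from RNA so lower well fluorescence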
GRIN3A LBD mod: binders of NR3A ligand-binding domain, primary screen, biophysical, differential scanning fluorimetry, uHTS | Glutamate receptor ionotropic, NMDA 3A (GRIN3A) ligand-binding domain | NR3A LBD differential scanning fluorimetry, Tm shift; 0% = protein alone, 100% = glycine-bound protein | Tm shift relative to glycine control, % at 25 µM | hit rate 2.5% among 340,000 | AID 1259313, 2017;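 active = melting temperature shift of at least 10% of the positive control shift, at one fixed dose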
AHR act: AHR activators, primary screen, cell-based, luminescence, luciferase reporter, human | AHR-responsive luciferase reporter cells | Aryl hydrocarbon receptor (Homo sapiens), P35869 | AID 2796, 2010 | hit rate 2.5% among 320,000 | activation, % at 5 µM; in the data active = activation above about 47%;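 note: 0% = vehicle wells and 100% = reference agonist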
ADAM10 inh: human ADAM10 inhibitors, primary screen, biochemical, QFRET, HTS | inhibition, % at 7 µM | recombinant ADAM10, EDANS/DABCYL FRET peptide cleavage, 3 h | hit rate 0.62% among 370,000;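 active = inhibition above a per-campaign cutoff equal to the mean of compounds falling between control-based bounds plus 3 SD, cut at about 20% in these data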;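 note: 0% = DMSO wells while the 100% control is not disclosed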
KLK7 zymogen act: proKLK7 zymogen activators, primary screen, biochemical, fluorescence intensity. purified proKLK7, EDANS-DABCYL substrate fluorescence; 100% is mature enzyme control, 0% vehicle. activation, % at 7 µM. hit rate 0.9% among 370,000. AID 652039, 2013;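 active = activation above the mean of all tested compounds plus 3 SD, computed per campaign excluding outliers beyond control limits, cut at about 13% in these data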
Target sequence (P49862 whole entry, looked up): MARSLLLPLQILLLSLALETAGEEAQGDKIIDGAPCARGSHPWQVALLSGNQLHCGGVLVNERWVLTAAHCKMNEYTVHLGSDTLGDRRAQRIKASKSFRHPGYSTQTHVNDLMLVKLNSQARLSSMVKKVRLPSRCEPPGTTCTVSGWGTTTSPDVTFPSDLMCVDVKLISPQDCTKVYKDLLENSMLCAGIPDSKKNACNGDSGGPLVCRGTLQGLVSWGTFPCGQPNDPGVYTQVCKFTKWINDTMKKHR
ADAM17 inh: ADAM17 inhibitors, primary screen, biochemical, QFRET | Disintegrin and metalloproteinase domain-containing protein 17 (Homo sapiens), P78536 | recombinant ADAM17, EDANS/DABCYL FRET peptide cleavage | inhibition, % at 6.95 µM | hit rate 0.83% among 370,000 | AID 720648, 2013;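 active = inhibition above the mean of compounds lying between control limits plus 3 SD, set per campaign, cut at about 8.5% in these data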;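 note: 0% = DMSO-only wells as the low control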
KLK7 act conf: proKLK7 zymogen activators, confirmation, biochemical, fluorescence intensity, triplicate; shares compounds with KLK7 zymogen act; purified proKLK7, EDANS-DABCYL substrate fluorescence; scaled: vehicle 0, mature enzyme 100; activation, % at 7 µM; hit rate 68% among 3,200;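 active = activation, as change over the incubation, above the mean of all tested compounds plus 3 SD, cut at about 13% in these data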
EDANS interfere: EDANS-DABCYL substrate optical interference, artefact control for kallikrein-7 zymogen activator project, biochemical, fluorescence intensity, high throughput. shares compounds with KLK7 zymogen act. no enzyme, 4 h; solvent 0%, active enzyme control 100%. activation, % at 7 µM. hit rate 80% among 3,200. AID 686952, 2013;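 active = activation above the all-compound mean plus 3 SD, ignoring values outside control-based bounds, cut at about 4.8% in these data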;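 note: value is the 4 h activation minus the activation read at time zero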
* hit, by the source's call; i = inactive; . = no result given; ! = not active in a repeat.

SMILES	rCAG RNA binder	GRIN3A LBD mod	AHR act	ADAM10 inh	KLK7 zymogen act	ADAM17 inh	KLK7 act conf	EDANS interfere
CCOC(=O)NC[C@@]1(C(=O)OC)CC(=O)N(C)[C@@H]1c1ccccc1	-2	.	.	1	0	1	.	.
CN1CCC(N[C@@H](Cc2c[nH]c3ccccc23)C(=O)NCCCc2ccccc2)(C(=O)NCCc2c[nH]c3ccccc23)CC1	.	.	.	6	.	1	.	.
COc1ccccc1-c1coc2c(CN3CCC(C)CC3)c(O)ccc2c1=O	1	1	0	i	57*	i	64*	63*
COC(=O)c1cc(Cl)cc2c(C)c(C3(O)CCCCC3)[nH]c12	0	-6	2	-48	-10	-16	.	.
CNC(=S)NNC(=O)c1cccn(Cc2cccc(Cl)c2)c1=O	-1	4	0	-150	15*	-24	30*	34*
COc1cc2sc3ccc(-c4ccc5[nH]ccc5c4)cc3c(=O)c2cc1OC	27	-4	-3	-1	-1	-6	.	.
O=C(Nc1cccc2c1C(=O)NC2=O)c1ccc(S(=O)(=O)N2CCCC2)cc1	0	3	-2	-189	22*	-80	258*	264*
CCOc1ccc(C2C3=C(CC(C)(C)CC3=O)N(CC(=O)O)C3=C2C(=O)CC(C)(C)C3)cc1OCC	2	1	1	-2	0	-3	.	.
C=CCNc1sc(C(=O)c2cccs2)c(N)c1C#N	2	-1	15	6	87*	1	6	-6
COc1cc2c(cc1OC)CN(CC(=O)NC(=O)NCc1ccccc1)CC2	-3	1	-2	-77	15*	-29	3	4.4*
O=Cc1c(Cl)nc2ccccn2c1=O	-2	1	11	-43	42*	-17	22*	20*
CN(C)/C=N/c1nc2nccc(-c3cccc(Cl)c3)n2n1	-2	-3	-5	-295	15*	-81	34*	45*
O=C(COC(=O)c1cc2ccccc2cc1O)Nc1ccccc1F	12	-7	20	-13	14*	-6	15*	13*
COc1ccc(OCC(=O)Nc2ccccc2C(=O)Nc2ccc(C(=O)O)cc2)cc1	19	-1	4	3	0	-4	.	.
C=CCn1c(C(C)C)nc2ccccc21	-3	-1	0	-3	0	-4	.	.
CC1CCN(CCCNC(=O)c2coc3nc4ccccc4nc23)CC1	3	3	13	i	49*	i	64*	69*
Cc1ccsc1C=Nn1c(-c2n[nH]c3c2CCC3)n[nH]c1=S	9	.	.	-3	0	-1	.	.
COc1cc2c(cc1OC)C(COc1ccc([N+](=O)[O-])cc1)NCC2 (centres undefined)	1	4	4	-172	14*	-44	0	-1
COc1cc2c(cc1OC)CN(CC(=O)Nc1cccc([N+](=O)[O-])c1)CC2	4	2	1	-76	28*	-31	5	2
O=C(NCc1ccccc1Cl)C1CCCN(c2nc3ccccc3o2)C1 (centres undefined)	2	.	.	2	0	-2	.	.
O=C(Oc1ccc2ccc(=O)oc2c1)C1CCCCC1	-2	0	1	i	107*	-470	337*	301*
Cc1ccc(O)c(C(C)c2c[nH]c3ccccc23)c1 (centres undefined)	4	.	.	5	0	2	.	.
CCCCN1CC(COc2ccc(OC)cc2)OCCS1(=O)=O (centres undefined)	2	.	.	2	0	1	.	.
CC1(c2ccccc2Br)NC(=O)N(CC(=O)NC2CCCCC2)C1=O (centres undefined)	0	3	0	-1	0	0	.	.
Cc1cc(C)nc(NC(=O)Nc2ccc(F)cc2F)n1	0	1	.	5	0	1	.	.
SMILES	rCAG RNA binder	GRIN3A LBD mod	AHR act	ADAM10 inh	KLK7 zymogen act	ADAM17 inh	KLK7 act conf	EDANS interfere
Cc1ccc2nc3c(c(N)c2c1)CCN3c1ccccc1	11	1	4	i	106*	i	-188	-84
O=C(O)c1cccc(S(=O)(=O)N(Cc2ccccc2)c2ccccc2)c1	12	-1	1	3	0	0	.	.
COc1cc2oc3cc(C)oc(=O)c3c2cc1OC	2	16*	-4	i	35*	-378	60*	73*
CNS(=O)(=O)c1cccc(C(=O)OCc2cc(=O)oc3c(C)c(O)ccc23)c1	14	-3	-4	-108	265*	-44	603*	607*
CCN(CC)CCCNC(=O)c1cc2cc(Cl)ccc2nc1N	3	.	.	i	17*	-168	26*	25*
COc1ccc(C(=O)CSc2nnc(-c3cccs3)o2)cc1OC	-2	.	.	-6	1	-2	.	.
N#Cc1ccc(-c2ccc(OCC(=O)Nc3cccnc3)cc2)cc1	0	8	.	-15	18*	-9	-1	-1
COc1ccc(C2C=C(c3ccc(Cl)cc3)Nc3nc(NC(C)=O)nn32)cc1 (centres undefined)	.	.	1	.	.	.	.	.
CN(C)S(=O)(=O)c1ccc2nc(COCc3nc4ccc(S(=O)(=O)N(C)C)cc4[nH]3)[nH]c2c1	.	.	.	3	.	-1	.	.
CN(C)C(=O)CNc1ccn2nc(-c3cccc(Cl)c3)cc2n1	5	.	.	-95	-2	-33	.	.
C=CCc1c(C)[nH]c2c(OC)cccc2c1=S	-1	-1	6	-90	29*	-42	13*	18*
Cc1ccc(-c2c(C(=O)NC3CCCC3)oc(=O)c3ccccc23)cc1	3	.	.	7	0	0	.	.
Cn1c(=O)c(-c2ccccc2)c(O)c2ccccc21	-1	0	1	-7	0	-3	.	.
COc1cc(C)c(C2NC(=O)c3ccccc3N2)cc1C (centres undefined)	-2	-3	.	-358	5	-94	.	.
